PubChem BioAssay AID624330 (Southern Research Specialized Biocontainment Screening …, 2012)
About 2,100 (0.62%) of roughly 340,000 compounds were called active.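 The calls were made as follows: active = first-screen hits whose inhibition reached a set limit at any dose in the follow-up dose series; inconclusive = inhibition above the set first-screen limit but never retested; inactive = the rest.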 Only a sample is shown. Results with a measured potency or affinity are listed apart.

biological target: Rac GTPase-activating protein 1 (Homo sapiens) (UniProt Q9H0H5); test: MgcRacGAP GTPase-activating activity inhibitors, confirmation, biochemical, ADP Hunter fluorescence, primary and confirmatory (AID 624330); conditions: MgcRacGAP-stimulated Rac1 GTP hydrolysis, at 30 µM, active compounds read high, GST-tagged Rac1 F28L mutant substrate;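 also: fluorescence reports GDP produced by GAP-driven GTP hydrolysis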
Sequence (Q9H0H5 whole entry, looked up): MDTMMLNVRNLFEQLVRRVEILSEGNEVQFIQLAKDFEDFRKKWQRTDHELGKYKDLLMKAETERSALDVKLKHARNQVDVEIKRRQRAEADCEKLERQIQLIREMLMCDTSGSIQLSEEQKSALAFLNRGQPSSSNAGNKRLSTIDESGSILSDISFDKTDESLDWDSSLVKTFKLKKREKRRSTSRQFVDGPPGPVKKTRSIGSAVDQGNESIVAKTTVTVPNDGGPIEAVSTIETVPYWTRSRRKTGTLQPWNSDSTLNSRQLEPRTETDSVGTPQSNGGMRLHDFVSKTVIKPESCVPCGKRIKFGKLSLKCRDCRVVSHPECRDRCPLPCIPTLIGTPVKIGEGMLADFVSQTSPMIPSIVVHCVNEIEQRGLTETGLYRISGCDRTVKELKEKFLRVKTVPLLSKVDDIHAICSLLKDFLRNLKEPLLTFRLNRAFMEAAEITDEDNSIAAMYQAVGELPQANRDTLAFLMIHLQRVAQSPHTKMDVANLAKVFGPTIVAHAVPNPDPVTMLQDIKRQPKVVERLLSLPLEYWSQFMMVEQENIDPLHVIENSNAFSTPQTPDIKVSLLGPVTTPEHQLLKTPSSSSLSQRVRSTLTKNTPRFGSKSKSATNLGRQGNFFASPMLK

inhibition, inactive:
N/C(Cc1cccs1)=N\OC(=O)COc1ccc(Br)cc1 0.69%
CN(CC(=O)NCc1ccc(F)cc1)Cc1cccc(Cl)c1 5.16%
COc1ccc(CNC(=O)CCOc2ccc(C(C)(C)C)cc2)cc1 4.83%
COc1ccc(CNC(=O)CN(C)Cc2ccc(SC)cc2)cc1 9.14%
CSc1ccc(CN(C)CC(=O)NCc2ccccc2)cc1 4.61%
Cc1cccc(NC(=O)C2(C)CC3c4ccccc4C2c2ccccc23)c1C (stereo unspecified) 4.55%
CC(C)(C)OC(=O)N[C@@H](Cc1ccccc1)C(=O)NCC1CCC(C(=O)N[C@@H](CC(=O)O)C(=O)O)CC1 (stereo partly specified) -2.85%
O=S(=O)(c1ccccc1)N1CCN(C2CCN(Cc3ccccc3)CC2)CC1 9.41%
CCOC(=O)N1CCC(N2CCN(S(=O)(=O)c3ccc(OC)cc3)CC2)CC1 20.1%
COc1ccc(S(=O)(=O)N2CCN(C3CCN(Cc4ccccc4)CC3)CC2)cc1 8.39%
COc1ccccc1N1CCN(C2CCN(S(=O)(=O)c3ccc(C)cc3)CC2)CC1 -5.5%
O=S(=O)(c1ccc(Cl)cc1)N1CCN(C2CCN(Cc3ccccc3)CC2)CC1 2.66%
COc1ccccc1N1CCN(C2CCN(S(=O)(=O)c3ccc4ccccc4c3)CC2)CC1 4.9%
CCOC(=O)N1CCC(N2CCN(S(=O)(=O)c3ccc(C)cc3)CC2)CC1 22.2%
COc1ccc(S(=O)(=O)N2CCN(Cc3ccccc3)CC2)cc1 5.15%
O=c1c2ccccc2nnn1CSc1ccccc1F 8.16%
Cc1cccc(C(=O)NCC(=O)NC2CCC(C)CC2)c1 (stereo unspecified) 3.71%
O=C(CSc1c2c(nc3ccccc13)CCC2)N1CCCC1 10.3%
Cc1ccn2cc(CCNC(=O)CC3CCCCC3)nc2c1 16%
O=C(c1cc(Cl)nc2ccccc12)N1CCCCC1 3.41%
CCN(CC)c1ccc(C(=O)Nc2cccc(F)c2)cc1 15.5%
CCN(CC)c1ccc(C(=O)NNC(=O)CCl)cc1 9.55%
Cc1ccc(-c2csc(NC(=O)c3ccccc3F)c2C(=O)O)cc1 5.32%
COc1cccc(COC(=O)c2cc(S(=O)(=O)N3CCCCC3)ccc2N2CCOCC2)c1OC -0.42%
COc1ccc(CNS(=O)(=O)CCNCCc2ccccc2)cc1 6.36%
COc1ccc(CCNC(=O)C(=O)NCCCN2CCOCC2)cc1 0.98%
O=C(Cc1ccc(F)cc1)NCCc1ccccc1 -3.3%
COc1ccc(CCNCc2ccc(OCc3ccccc3)cc2)cc1 -1.52%
COc1ccc(CC(=O)NCCN2CCOCC2)cc1 -0.23%
O=S(=O)(Cc1ccccc1)NCCc1ccc(F)cc1 -2.46%
O=C(c1ccc(Br)o1)N1CC=C(c2ccccc2)CC1 -9.29%
COCCCNC(=O)C1CCCN(S(C)(=O)=O)C1 (stereo unspecified) 4.1%
N=c1c(S(=O)(=O)c2ccc(Br)cc2)cc2c(=O)n3ccccc3nc2n1C1CCCC1 3.79%
N#CCC(=O)Nn1c(=S)[nH]c2ccccc2c1=O 3.15%
CCSCCOC(=O)C1=C(C)NC(=O)NC1c1ccccc1 (stereo unspecified) 2.5%
CCCCNC(=O)CNC(=S)N(Cc1cc(OC)c(OC)c(OC)c1)C1CCCC1 5.07%
COc1ccc(C(=O)CN2CCN(c3ccc(F)cc3)CC2)cc1 11.7%
COc1ccccc1N1CCN(CCCC(=O)c2ccc(F)cc2)CC1 8.13%
COc1ccccc1N1CCN(CCCCCCOc2ccc(F)cc2)CC1 7.05%
COc1ccccc1N1CCN(CCCCOc2ccc(F)cc2)CC1 4.56%
CCN(CC)S(=O)(=O)c1ccc(NC(=O)C(OC)c2ccccc2)cc1 (stereo unspecified) 11.8%
C/C(=N\Nc1ccccn1)c1ccc(C#N)cc1 6.31%
Cc1nn(CC(=O)N2CCc3ccccc3C2)c(C)c1[N+](=O)[O-] 4.25%
Nc1ccc(-c2nc3ccccc3o2)cc1 4.77%
Nc1ccc(-c2nc3cc(N)ccc3o2)cc1 17.5%
COc1ccc(CC(=O)OCC(=O)NCc2ccc(Cl)cc2)cc1 -11.6%
COc1cccc(NC(=O)COC(=O)c2ccccc2C(=O)N2CCN(c3ccccc3)CC2)c1 -5.54%
Cc1ccccc1N(CC(=O)N1CCCC1)S(=O)(=O)c1ccc(Cl)cc1 5.47%
CCOc1ccc2nc(-c3ccccc3)nc(SCC(=O)Nc3ncc(C)s3)c2c1 -5.25%
O=C(COc1ccc2c3c(c(=O)oc2c1)CCC3)N1CCCC1 11.2%
CSc1ncccc1C(=O)NCC1CCCCC1 6.8%
COc1cc2c(cc1NC(=O)C(F)(F)F)-c1ccc(NC(=O)C(F)(F)F)cc1C2 4.33%
CC(C)C(=O)Nc1ccc2c(c1)Cc1cc(NC(=O)C(C)C)ccc1-2 12.2%
O=C(CNC(=O)C(c1ccccc1)c1ccccc1)N/N=C\c1cccc(O)c1 6.95%
CCOc1ccc(/C=N\NC(=O)CC(=O)NCCc2ccccc2)cc1 13%
Cc1ccc(/C=N\NC(=O)CC(=O)NCCc2ccccc2)cc1 -1.99%
COc1ccc(/C=N\NC(=O)CNC(=O)C(c2ccccc2)c2ccccc2)cc1[N+](=O)[O-] -25.7%
COc1cc(C(=O)N/N=C/c2ccc(OC(=O)c3ccccc3Cl)c(OC)c2)ccc1O 17.8%
COc1ccc(/C=N/NC(=O)CCc2ccccc2)cc1O 26.6%
COc1cccc(/C=N/NC(=O)CCc2ccccc2)c1 8.09%
COc1ccc(NC(=O)CCNC(=O)c2ccccc2Cl)cc1OC 9.17%
COCCN(C(=O)COC(=O)c1ccc(Br)o1)c1c(N)n(Cc2ccccc2)c(=O)[nH]c1=O 7.5%
O=c1[nH]c(CSc2ncccn2)nc2c1cnn2-c1ccccc1 9.39%
Fc1ccc(-n2cc(CNCCc3cccnc3)c(-c3ccccc3Cl)n2)cc1 5.92%
C=CC[C@@H](CC(=O)N(CCO)Cc1ccccc1)C(=O)N[C@H](COC(=O)[C@@H](CC=C)Cc1ccc(F)cc1)C(C)(C)C 4.96%
CC1(C)CC(=O)C(CC2C(=O)CC(C)(C)CC2=O)C(=O)C1 12.9%
COC(=O)c1cccnc1SCc1ccccc1 3.27%
CCOc1ncccc1C(=O)Nc1cccc(S(=O)(=O)N2CCOCC2)c1 3.19%
COC(=O)CCNC(=O)Cn1cnc2sc3c(c2c1=O)CCCC3 3.18%
CC1(C)CC(=O)N(Cc2ccccc2)C(=O)C1 2.51%
O=C(NCCc1ccc(F)cc1)C(=O)NCC1CCCN1S(=O)(=O)c1cccs1 (stereo unspecified) -7.17%
COc1cc(/C=N/NC(=O)C(=O)NCc2ccco2)ccc1O 17.7%
COc1ccc(/C=N/NC(=O)/C(=C/c2ccccc2)CCO)cc1 8.48%
COc1ccc(/C=N/NC(=O)CC(=O)NCCc2ccccc2)cc1OC 1.81%
COC(=O)c1ccc(/C=N\NC(=O)CC(=O)NCCc2ccccc2)cc1 0.63%
CC(C(=O)Nc1ccc(S(=O)(=O)N2CCOCC2)cc1)N1CCN(c2ccccn2)CC1 (stereo unspecified) -2.88%
CCc1cc(C(=O)OC)c(NC(=O)CC2NCCNC2=O)s1 (stereo unspecified) 0.55%
CC(C)OCC(O)CN1CCNCC1 (stereo unspecified) 5.48%
OC(COc1ccccc1Br)CN1CCNCC1 (stereo unspecified) 1.5%
CC(C)CN(CC(C)C)C(=O)C12CCC(C)(C(=O)C1)C2(C)C (stereo unspecified) -15.8%
Cc1ccc(NC2CCCN(C(=O)c3cccs3)C2)cc1C (stereo unspecified) 22.5%
CCOc1ccc(OCc2ccc(C(=O)N3CCCC(C)C3)cc2)cc1 (stereo unspecified) 0.96%
COc1ccccc1NC(=O)CN1CCN(c2ccccc2)CC1 3.59%
O=C(Cc1ccccc1)N/N=C/c1cc(Br)cs1 10.7%
CCCCCNCC(=O)Nc1cc(C(F)(F)F)ccc1OCCOC 29.2%
CN1CCN(CC(=O)Nc2ccccc2Oc2ccccc2)CC1 4.33%
Cc1ccc(NC(=O)CN2CCCC2)cc1Br 30.6%
Cc1ccc(NC(=O)CN2CCCCCC2)cc1Br 24.2%
COCCOc1ccc(C(F)(F)F)cc1NC(=O)c1ccc(C(F)(F)F)cc1 -6.51%
Cc1nccn1CC(=O)N/N=C/c1cc(Br)cs1 3.63%
O=C(CNC(=O)c1ccccc1)NCC(O)c1ccc([N+](=O)[O-])cc1 (stereo unspecified) -4.75%
CCOCCCNC(=O)Cn1cnc2sc(C)c(S(=O)(=O)N3CCN(c4ncccn4)CC3)c2c1=O 2.97%
CC(C)C[C@H]1CN([C@@H](Cc2ccc(O)cc2)CN2CCC[C@@H]2CN2C(=O)C(=O)NC[C@@H]2Cc2ccccc2)C(=O)C(=O)N1CC1CCCCCC1 10.4%
O=C(CNC(=O)c1ccco1)NCc1ccc2c(c1)OCO2 3.26%
C=CCn1c(-c2ccc(Cl)cc2)cnc1SC(C)C(N)=O (stereo unspecified) 13.8%
CCOc1cc(N2CCOCC2)c(OCC)cc1NC(=O)c1ccc2ncsc2c1 9.53%
